Our source for the growth values is PubChem BioAssay (NCI).

Test systems include SR leukemia; RPMI-8226 leukemia; OVCAR-8 ovarian; OVCAR-5 ovarian; OVCAR-4 ovarian; SK-OV-3 ovarian; IGROV1 ovarian; OVCAR-3 ovarian; HS 578T breast; NCI/ADR-RES ovarian; T-47D breast; BT-549 breast; MDA-MB-435 melanoma; SW-620 colon; MCF7 breast; HCT-116 colon; KM12 colon.
What all share (test): NCI-60 one-dose screen, 48 h (100 = growth as untreated, 0 = no growth, -100 = all killed)
Common to all, as to details: 10 µM unless noted

Compounds without any hit were thinned out: in the full panel of roughly 83,000, 20% have a hit.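 Single-dose data. Exposure time 48 hours. Values below 10 considered active.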 Unmarked numbers belong to inactive results. Activity calls are given as the source filed them.

As for `COc1ccc2c3c([nH]c2c1)C(=O)c1nc(C)ccc1C3=O`, the growth was 37.4% in the test with SR leukemia; 45.4% in the test on RPMI-8226 leukemia; 48.5% in the test on OVCAR-8 ovarian; 85% in the test with OVCAR-5 ovarian; 25.7% with OVCAR-4 ovarian; 76.3% in the test on SK-OV-3 ovarian. Further, the growth with IGROV1 ovarian was 28.8%; with OVCAR-3 ovarian it was -13.9% (active); in the test with HS 578T breast it was 84.9%; in the test with NCI/ADR-RES ovarian, 44.3%; in the test with T-47D breast, 48.5%; with BT-549 breast it was 71.7%. Besides, the growth in the test on MDA-MB-435 melanoma was -76.2% (active); in the test with SW-620 colon, 42.8%; in the test on MCF7 breast it was 41%; in the test with HCT-116 colon, 30.3%; in the test with KM12 colon, 36.6%.

Turning to `Oc1c(Cl)cc(Cl)c2ccc(Cn3cc(-c4ccc(C(F)(F)F)cc4)nn3)nc12`, the growth is -16.8% (active) with SR leukemia; 0.831% (active) with RPMI-8226 leukemia; 70.7% with OVCAR-8 ovarian; 88.7% in the test on OVCAR-5 ovarian; 62.2% in the test with OVCAR-4 ovarian; 104% in the test with SK-OV-3 ovarian. Further, the growth in the test on IGROV1 ovarian was 78.9%; with OVCAR-3 ovarian, -16.1% (active); in the test on HS 578T breast, 87.7%; with NCI/ADR-RES ovarian, 100%; in the test on T-47D breast, 55.4%; in the test with BT-549 breast, 77.7%. The growth with MDA-MB-435 melanoma is 59.5%; with SW-620 colon, 7.74% (active); with MCF7 breast, 29.4%; in the test with HCT-116 colon it was 8.81% (active); in the test with KM12 colon, 101%.

As to `CCCc1cc(NC)nc(S(=O)(=O)CC)n1`, the growth in the test with SR leukemia is 102%; with RPMI-8226 leukemia, 101%; in the test with OVCAR-8 ovarian, 110%; with OVCAR-5 ovarian, 101%; in the test with OVCAR-4 ovarian, 115%; in the test with SK-OV-3 ovarian it was 116%. Also, the growth with IGROV1 ovarian was 105%; in the test with OVCAR-3 ovarian, 119%; in the test on HS 578T breast, 108%; in the test with NCI/ADR-RES ovarian, 104%; in the test with T-47D breast, 111%; with BT-549 breast, 105%. For the same molecule, the growth in the test with MDA-MB-435 melanoma is 104%; in the test with SW-620 colon it was 105%; in the test with MCF7 breast, 92.1%; in the test with HCT-116 colon, 100%; with KM12 colon, 113%.

As for `COc1cc(-c2cc(-c3ccc(N(C)C)cc3)nc(N3CCC(O)CC3)c2C#N)cc(OC)c1OC`, the growth in the test with SR leukemia was 13.4%; in the test on RPMI-8226 leukemia it was -5.93% (active); in the test with OVCAR-8 ovarian, 16.4%; with OVCAR-5 ovarian it was 20.6%; in the test on OVCAR-4 ovarian, 50.8%; with SK-OV-3 ovarian it was 35.3%. Further, the growth in the test on IGROV1 ovarian was 7.25% (active); in the test on OVCAR-3 ovarian, -14.6% (active); in the test on HS 578T breast, 17%; in the test with NCI/ADR-RES ovarian, 14.9%; with T-47D breast it was 8.21% (active); with BT-549 breast, 30.6%. The growth was -18.5% (active) in the test with MDA-MB-435 melanoma; 21.1% with SW-620 colon; 0.557% (active) in the test on MCF7 breast; -38.9% (active) with HCT-116 colon; -0.387% (active) in the test with KM12 colon.

In the case of `COc1ccc2[nH]cc(C(c3cc(F)cc(F)c3)c3c[nH]c4ccc(OC)cc34)c2c1`, the growth is 46.8% in the test on SR leukemia; 57.5% with RPMI-8226 leukemia; 87.2% in the test with OVCAR-8 ovarian; 85% in the test on OVCAR-5 ovarian; 93.9% in the test on OVCAR-4 ovarian; 94.8% with SK-OV-3 ovarian. The growth with IGROV1 ovarian is -7.1% (active); in the test on OVCAR-3 ovarian, 89.9%; in the test on HS 578T breast it was 67.2%; in the test with NCI/ADR-RES ovarian, 72.9%; in the test with T-47D breast, 43.1%; in the test on BT-549 breast, 183%. Further, the growth is 93.4% with MDA-MB-435 melanoma; 81.6% in the test on SW-620 colon; 55.4% in the test on MCF7 breast; 52.9% in the test with HCT-116 colon; 83.6% in the test with KM12 colon.

For the molecule `Cc1nc(-c2ccccc2)cc2c(O)c(C(=O)NN)[nH]c(=O)c12`, the growth with SR leukemia is 106%; in the test on RPMI-8226 leukemia, 103%; in the test on OVCAR-8 ovarian, 106%; in the test on OVCAR-5 ovarian, 110%; in the test on OVCAR-4 ovarian it was 112%; in the test on SK-OV-3 ovarian it was 103%. Also, the growth in the test with IGROV1 ovarian was 7.89% (active); in the test with OVCAR-3 ovarian it was 105%; in the test with HS 578T breast, 109%; with NCI/ADR-RES ovarian, 118%; with T-47D breast, 92.4%; in the test on BT-549 breast, 193%. Besides, the growth in the test with MDA-MB-435 melanoma was 109%; in the test on SW-620 colon, 97.5%; in the test on MCF7 breast, 77.8%; in the test on HCT-116 colon it was 110%; in the test on KM12 colon, 115%.

In the case of `COc1ccc2nc(NC(=O)CSc3nnc4n3S(=O)(=O)c3ccccc3N4C)sc2c1`, the growth in the test on SR leukemia is 65.1%; in the test with RPMI-8226 leukemia it was 74.1%; in the test with OVCAR-8 ovarian it was 84.6%; in the test with OVCAR-5 ovarian, 97.5%; with OVCAR-4 ovarian it was 107%; in the test on SK-OV-3 ovarian, 136%. Moreover, the growth in the test on IGROV1 ovarian is 12.9%; in the test on OVCAR-3 ovarian, 112%; with HS 578T breast, 89.8%; in the test with NCI/ADR-RES ovarian, 98.5%; in the test with T-47D breast, 99.2%; with BT-549 breast, 113%. In addition, the growth was 113% in the test on MDA-MB-435 melanoma; 107% in the test with SW-620 colon; 96.6% with MCF7 breast; 97.1% in the test with HCT-116 colon; 111% with KM12 colon.

As to `CCOC(=O)c1[nH]c(=O)c2c(C)nc(-c3ccccc3)cc2c1O`, the growth in the test on SR leukemia was 97%; in the test with RPMI-8226 leukemia, 93.8%; with OVCAR-8 ovarian, 109%; in the test on OVCAR-5 ovarian, 106%; in the test with OVCAR-4 ovarian, 117%; in the test on SK-OV-3 ovarian, 108%. Further, the growth in the test with IGROV1 ovarian is 1.43% (active); in the test with OVCAR-3 ovarian, 105%; in the test on HS 578T breast it was 98.4%; in the test on NCI/ADR-RES ovarian it was 103%; with T-47D breast, 101%; in the test on BT-549 breast, 146%. Besides, the growth is 109% with MDA-MB-435 melanoma; 98.3% in the test on SW-620 colon; 92.7% with MCF7 breast; 95% with HCT-116 colon; 110% in the test with KM12 colon.

Take `Cc1cc(N)c2cc(NC(=O)/C=C\c3ccccc3Cl)ccc2n1`: the growth is 7.11% (active) with SR leukemia; -70.9% (active) in the test with RPMI-8226 leukemia; -41.9% (active) with OVCAR-8 ovarian; -95.4% (active) in the test with OVCAR-5 ovarian; -64.1% (active) in the test on OVCAR-4 ovarian; -96.4% (active) in the test with SK-OV-3 ovarian. For the same molecule, the growth with IGROV1 ovarian is -67.5% (active); in the test on OVCAR-3 ovarian, -90.2% (active); in the test with HS 578T breast it was -72.3% (active); in the test on NCI/ADR-RES ovarian, 48.9%; in the test on T-47D breast, -58.1% (active); with BT-549 breast, -72.8% (active). The growth in the test on MDA-MB-435 melanoma is -80.5% (active); with SW-620 colon it was -91.2% (active); in the test with MCF7 breast it was -82.4% (active); with HCT-116 colon, -73% (active); with KM12 colon, -83.8% (active).
